Results on 40 compounds are retold here after PubChem BioAssay.

A number with no mark means an inactive call. The source made the active and inactive calls. No stated cut-off is given here; in the data, active means fold change permeability below about 0.7 or above about 1.3; inactive means in between.

The nature of the experiment: modulators of brain endothelial barrier permeability, primary screen, cell-based, FITC-avidin fluorescence, HTS (AID 1963498). Further: test concentration not given here. Conditions: actives lie on both sides.
As for `O=C(NCc1cccnc1)c1ccc([N+](=O)[O-])o1`, the fold change permeability was 1.

In the case of `Nn1nnc2ccccc21`, the fold change permeability was 0.9. Take `Cn1c(=O)c2[nH]c(-c3ccc(S(=O)(=O)O)cc3)nc2n(C)c1=O`: the fold change permeability was 1. As to `N=C(N)c1ccc(N)cc1`, the fold change permeability was 1.1. `O=C(c1ccc(F)cc1)C1CCN(CCn2c(=O)[nH]c3ccccc3c2=O)CC1`: the fold change permeability was 1.2.

In the case of `NC(=O)c1cn(Cc2c(F)cccc2F)nn1`, the fold change permeability is 0.9.

For the compound `CCN(CC)CCNC(=O)c1cc(Cl)c(N)cc1OC`, the fold change permeability was 0.9. With `COC(=O)C1=C(C)NC(C)=C(C(=O)OCCN(C)Cc2ccccc2)C1c1cccc([N+](=O)[O-])c1` (stereo not given) the figure was 1; with `CCCCC1C(=O)N(c2ccccc2)N(c2ccccc2)C1=O`, 0.9. Consider `N=c1c[n+](N2CCOCC2)[n-]o1`, for which the fold change permeability was 0.8. Turning to `NCCc1cnc[nH]1`, the fold change permeability is 1.3 (active).

On to `CC(C)[C@H]1C(=O)N[C@@H](CCCN=C(N)N)C(=O)NCC(=O)N[C@@H](CC(=O)O)C(=O)N[C@H](Cc2ccccc2)C(=O)N1C`, for which the fold change permeability was 1.2. As to `Cn1cc(C(F)(F)F)nc1-c1ccc(OCC(O)CNCCOc2ccc(O)c(C(N)=O)c2)cc1` (stereo not given), the fold change permeability is 1.3 (active). `CC[N+](CC)(CC)CCOc1cccc(OCC[N+](CC)(CC)CC)c1OCC[N+](CC)(CC)CC`: the fold change permeability is 0.8. Turning to `O=C(O)c1ccc(-c2ccc(/C=C3\SC(=S)N(Cc4ccccc4)C3=O)o2)cc1`, the fold change permeability is 2 (active).

For `COc1cccc(OC)c1OCCNCC1COc2ccccc2O1` (stereo not given), the fold change permeability was 1.3 (active). As for `C[C@@H](CN1CCC(Cc2ccccc2)CC1)[C@@H](O)c1ccc(O)cc1`, the fold change permeability is 1.3 (active). In the case of `COc1cc2nc(N3CCCC3)nc(NCCCCCN3CCCC3)c2cc1OC`, the fold change permeability was 1.2.

As to `C[C@H](CS)C(=O)N1CCC[C@H]1C(=O)O`, the fold change permeability is 1. With `NCC(O)C1CCCCCCC1` (stereo not given), the fold change permeability is 1. Consider `N[C@@H](CS(=O)O)C(=O)O`, for which the fold change permeability was 1. Regarding `O=C(O)CCCCCCCC(=O)O`, the fold change permeability is 1.2. Consider `Brc1c(NC2=NCCN2)ccc2nccnc12`, for which the fold change permeability was 1.6 (active). Regarding `OC[C@H]1O[C@@H](n2cnc3c(N[C@H]4CCC[C@@H]4O)ncnc32)[C@H](O)[C@@H]1O`, the fold change permeability was 1. With `Cc1cc2c(s1)Nc1ccccc1N=C2N1CCN(C)CC1`, the fold change permeability was 0.7 (active). On to `O=c1[nH]c(=S)[nH]c(-c2ccccc2)c1Cc1c(O)ccc2ccccc12`, for which the fold change permeability was 0.8. Consider `CN1CCN(CCCN2c3ccccc3Sc3ccc(C(F)(F)F)cc32)CC1`, for which the fold change permeability was 1.2. For `CCCCNc1cc(C(=O)O)cc(S(N)(=O)=O)c1Oc1ccccc1`, the fold change permeability is 1. The value for `N#C/C(=C\c1ccc(O)c(O)c1)C(=O)c1ccc(O)c(O)c1` was 1.8 (active). As to `CCc1c(C)[nH]c2c1C(=O)C(CN1CCOCC1)CC2` (stereo not given), the fold change permeability is 1.

On to `COc1cc(NS(C)(=O)=O)ccc1Nc1c2ccccc2nc2ccccc12`, for which the fold change permeability is 1.2.

In the case of `N[C@H](CO)C(=O)O`, the fold change permeability is 0.8.

Regarding `CC(C)(C)c1ccc(CN2CCN(C(c3ccccc3)c3ccc(Cl)cc3)CC2)cc1` (stereo not given), the fold change permeability is 1.6 (active). On to `CN1CCc2cc(Cl)c(O)cc2[C@@H](c2ccccc2)C1`, for which the fold change permeability is 0.9. On to `CCCCCCCCCCCCCCCCCCc1ccc(C(=O)/C=C/C(=O)O)cc1`, for which the fold change permeability was 1.2. As to `CN1C(=O)CC[C@H]1c1cccnc1`, the fold change permeability was 0.9. Take `O=C(OC1C[C@@H]2CC3C[C@H](C1)N2CC3=O)c1c[nH]c2ccccc12` (stereo not given in full): the fold change permeability is 0.8.

Consider `CCn1cc(C(=O)O)c(=O)c2cc3c(cc21)OCO3`, for which the fold change permeability was 1.

Consider `NC(N)=N/N=C/c1c(Cl)cccc1Cl`, for which the fold change permeability was 1. With `O=C(NCc1ccc(F)cc1)C1CCN(S(=O)(=O)c2cc(Cl)cc(Cl)c2)CC1`, the fold change permeability is 1.5 (active).
